# Reference: PubChem BioAssay AID2330 (Broad Institute, 2010)
# Hit rate of the full screen: of about 37,000 compounds, about 2,800 (7.6%) were called active. About 1% were inconclusive and are not listed. Many of the other results were omitted from the sample, so actives are more common in it than they were. A number with no mark means an inactive call. Rule as the data show it: active = inhibition above about 80%; inconclusive = no clear call, values can overlap the other calls; inactive = below that.
# Test: NOMO-1 AML cell viability reduction, primary screen, STK33 inhibitor project, CellTiter-Glo luminescence (AID 2330)
# Conditions: NOMO-1 AML viability, 72 h, active compounds read high, concentration not given here
row,Structure (SMILES),inhibition
1,Cc1cc(C(=O)Nc2cccc3c2O[C@@H](CN(C)Cc2ccc4c(c2)OCO4)[C@@H](C)CN([C@@H](C)CO)C3=O)n(C)n1,9.25%
2,Cc1c(Cl)cccc1NC(=O)Cn1cc(C(=O)c2cccs2)c2ccccc21,88.1% (active)
3,C[C@@H]1CN([C@@H](C)CO)C(=O)Cc2cc(NC(=O)Nc3ccc4c(c3)OCO4)ccc2O[C@@H]1CN(C)S(=O)(=O)c1ccc(Cl)cc1,30.8%
4,C=C1C(=O)O[C@@H]2[C@H]3C(CO)=CC(=O)C3=C(C)C[C@H](OC(=O)Cc3ccc(O)cc3)[C@@H]12,120% (active)
5,COC(=O)c1ccccc1NC(=O)CNS(=O)(=O)c1cc(Cl)ccc1Cl,-6.45%
6,COc1ccc(NC(=O)N(C)C[C@@H]2Oc3c(NS(=O)(=O)c4ccc(OC)cc4)cccc3C(=O)N([C@H](C)CO)C[C@@H]2C)cc1,14.6%
7,Cc1ccc(S(=O)(=O)Nc2ccc3c(c2)CC(=O)N([C@@H](C)CO)C[C@H](C)[C@H](CN(C)Cc2ccccc2)O3)cc1,26%
8,COC(=O)c1ccc(C(=O)OC)c(NC(=O)COc2ccc(C)cc2)c1,13.3%
9,C[C@H](CO)N1C[C@H](C)[C@@H](CN(C)C(=O)Nc2ccccc2)Oc2c(NC(=O)CCCCCC(=O)Nc3ccccc3N)cccc2C1=O,21.7%
10,Cc1ccc(S(=O)(=O)Nc2ccc3c(c2)CC(=O)N([C@@H](C)CO)C[C@@H](C)[C@@H](CN(C)S(=O)(=O)c2ccccc2)O3)cc1,5.59%
11,COc1cc(C(C)=O)ccc1OCC(O)Cn1nc(C)cc1C (configuration not stated),10.2%
12,Cc1ccnc(N)c1,6.37%
13,Cc1cccc(NC(=O)CSc2nnc(-c3ccccc3)n2C2CCCCC2)c1C,22.3%
14,COc1cc(C2OC(c3ccc(O)c(OC)c3)C(C)(O)C2C)ccc1O (configuration not stated),119% (active)
15,COC(=O)C(C)N(C#N)c1nc(C)nc(C)n1 (configuration not stated),113% (active)
16,C[C@@H]1CN([C@H](C)CO)C(=O)c2cccc(NC(=O)Nc3cccc4ccccc34)c2O[C@@H]1CN(C)C(=O)Nc1cccc2ccccc12,10.3%
17,Cc1ccc(S(=O)(=O)Nc2ccc3c(c2)C(=O)N([C@@H](C)CO)C[C@H](C)[C@@H](CN(C)S(=O)(=O)c2ccc(C)cc2)O3)cc1,-8.16%
